# The campaign covered roughly 340,000 compounds. About 800 (0.24%) were called active. The list comes from a sample in which actives are over-represented; it also holds similar structures and randomly drawn compounds. Unmarked numbers belong to inactive results.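 How the source made its calls: active means activation above the mean over all tested compounds plus 3 SD (cut at about 30% in these data); inactive means the rest.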
# Target: Troponin I, cardiac muscle (Homo sapiens) + Troponin T, cardiac muscle (Homo sapiens) + Troponin C, slow skeletal and cardiac muscles (Homo sapiens) (UniProt P19429+P45379+P63316)
# Assay: calcium sensitizers of cardiac thin filaments – biochemical, IANBD-TnC fluorescence, EC20 calcium, primary screen (AID 493008);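 further: rise in fluorescence read as greater calcium sensitivity of cardiac thin filaments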
# Settings: IANBD-labeled TnC RTF fluorescence at EC20 calcium; at 7.2 µM; hits give high values; 0% EC20 calcium, 100% full calcium
row,SMILES,activation
1,O=C(CCC(=O)N1CCCC1)Nc1ccc([N+](=O)[O-])cc1,-1.36%
2,CN(CCc1ccccc1)C(=O)c1cccc(NC(=O)Cc2cccc(NC(=O)C3CCCN(C(=O)CCc4ccccc4)C3)c2)c1 (stereo unspecified),-0.28%
3,Oc1ccc2ccc3cccc[n+]3c2c1,720% (active)
4,Cc1cccc(NC(=O)CN2CCN(CC(=O)NCC3(N4CCCCC4)CCCCC3)CC2)c1C,-1.57%
5,CCOC(=O)c1ccccc1OC(=O)Oc1ccccc1C(=O)OCC,0.28%
6,Cc1ccccc1-n1c(C)cc(/C=C2\NC(=O)NC2=O)c1C,-2.97%
7,CCOc1ccc2oc(C(=O)N(CC)CC(=O)Nc3ccc(NC(C)=O)cc3)c(C)c2c1,-0.31%
8,CN(C)c1ccc(/C=C2\NC(=S)N(Cc3ccccc3)C2=O)cc1,66% (active)
9,O=C(c1cc(-c2ccc(O)cc2)on1)N1CCCc2ccccc21,6.06%
10,C=CCn1c(SCC(=O)c2c(N)n(C)c(=O)n(C)c2=O)nc2sc(CC)cc2c1=O,1.89%
11,CN(C)C(CNC(=O)c1ccc(S(=O)(=O)NCc2ccco2)cc1)c1ccccc1 (stereo unspecified),-0.95%
12,CCc1ccc(CN(C)C(=O)CCc2nnc(-c3ccc(-c4ccccc4)cc3)o2)nc1,-1.69%
13,CCN1CCN(c2ccc(S(=O)(=O)N3CCCCC3)cc2NC(=O)c2cccc(NC(C)=O)c2)CC1,-0.39%
14,CCCC(C)C(=O)Nc1ccc(NC(C)=O)cc1 (stereo unspecified),-2.2%
15,O=C(NCc1ccccc1CN1CCCC1)c1cccc(S(=O)(=O)Nc2ccc(F)cc2)c1,-1.12%
16,CCCNCc1cc(OCC)c(OCC(=O)Nc2ccccc2)cc1Br,4.49%

row,SMILES,activation
1,COc1ccc(NC(C(=O)Nc2cccc(C(C)=O)c2)c2ccccc2)cc1 (stereo unspecified),2.77%
2,COc1ccc(CNC(=O)COC(=O)C2=Cc3ccccc3OC2)cc1,-9.53%
3,Cc1[nH]c(N)nc(=S)c1CCCNc1ccccc1,-2.1%
4,Cc1ccsc1-c1cc(C(=O)O)c2c(ccc3ccccc32)n1,2.92%
5,N#C/C(=C/c1ccc(N2CCCCC2)o1)C(=O)NCCc1c[nH]c2ccccc12,98.5% (active)
6,COc1ccc(OC)c(NC(=O)c2ccc3c(c2)C(=O)N(c2ccc(OC(C)=O)cc2)C3=O)c1,1.02%
7,CCOC(=O)/C=C/C(=O)OCC(=O)NC(c1ccccc1)c1ccccc1,-0.28%
8,O=C(NNC1CC(=O)N(c2cccc(Cl)c2)C1=O)c1cccnc1 (stereo unspecified),3.38%
9,Cc1ccc(CN2CCN(Cc3ccc4ncccc4c3)CC2CCO)cc1 (stereo unspecified),0.85%
10,Cc1cc(C)c(/C=C2\C(=O)Nc3ccccc32)[nH]1,149% (active)
11,COc1ccc(OC)c(S(=O)(=O)Nc2cccc(-c3ccc4nncn4n3)c2)c1,-5.2%
12,O=C(CCN1C(=O)[C@@H]2Cc3ccccc3CN2C1=O)NCCc1ccccc1,-2.53%
13,O=C(c1c(Cl)nc2sccn12)N1CCCc2ccccc21,-2.79%
14,O=C(NC(=O)N1CCOCC1)c1ccccc1,-4.59%
15,N#C/C(=C\C1=C(N2CCOCC2)C(=C\c2ccccc2)/CC1)C(=O)Nc1ccccc1F,11.9%
